Data on 44 compounds can be found in PMC4336329 (PLoS ONE, 2015).

The structures appear in SMILES notation. Hit rate of the full screen: of about 310,000 compounds, about 14,000 (4.5%) showed an effect of 50% or more. The effect is printed as a negative number. The sample holds strong results, similar compounds and a random draw of the others, so the mix is not that of the screen.
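Also: peak tail current of the secondary pulse compared with the same well before compound.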

Chain of human ether-à-go-go-related gene (hERG) potassium channel (Q12809 whole entry, looked up): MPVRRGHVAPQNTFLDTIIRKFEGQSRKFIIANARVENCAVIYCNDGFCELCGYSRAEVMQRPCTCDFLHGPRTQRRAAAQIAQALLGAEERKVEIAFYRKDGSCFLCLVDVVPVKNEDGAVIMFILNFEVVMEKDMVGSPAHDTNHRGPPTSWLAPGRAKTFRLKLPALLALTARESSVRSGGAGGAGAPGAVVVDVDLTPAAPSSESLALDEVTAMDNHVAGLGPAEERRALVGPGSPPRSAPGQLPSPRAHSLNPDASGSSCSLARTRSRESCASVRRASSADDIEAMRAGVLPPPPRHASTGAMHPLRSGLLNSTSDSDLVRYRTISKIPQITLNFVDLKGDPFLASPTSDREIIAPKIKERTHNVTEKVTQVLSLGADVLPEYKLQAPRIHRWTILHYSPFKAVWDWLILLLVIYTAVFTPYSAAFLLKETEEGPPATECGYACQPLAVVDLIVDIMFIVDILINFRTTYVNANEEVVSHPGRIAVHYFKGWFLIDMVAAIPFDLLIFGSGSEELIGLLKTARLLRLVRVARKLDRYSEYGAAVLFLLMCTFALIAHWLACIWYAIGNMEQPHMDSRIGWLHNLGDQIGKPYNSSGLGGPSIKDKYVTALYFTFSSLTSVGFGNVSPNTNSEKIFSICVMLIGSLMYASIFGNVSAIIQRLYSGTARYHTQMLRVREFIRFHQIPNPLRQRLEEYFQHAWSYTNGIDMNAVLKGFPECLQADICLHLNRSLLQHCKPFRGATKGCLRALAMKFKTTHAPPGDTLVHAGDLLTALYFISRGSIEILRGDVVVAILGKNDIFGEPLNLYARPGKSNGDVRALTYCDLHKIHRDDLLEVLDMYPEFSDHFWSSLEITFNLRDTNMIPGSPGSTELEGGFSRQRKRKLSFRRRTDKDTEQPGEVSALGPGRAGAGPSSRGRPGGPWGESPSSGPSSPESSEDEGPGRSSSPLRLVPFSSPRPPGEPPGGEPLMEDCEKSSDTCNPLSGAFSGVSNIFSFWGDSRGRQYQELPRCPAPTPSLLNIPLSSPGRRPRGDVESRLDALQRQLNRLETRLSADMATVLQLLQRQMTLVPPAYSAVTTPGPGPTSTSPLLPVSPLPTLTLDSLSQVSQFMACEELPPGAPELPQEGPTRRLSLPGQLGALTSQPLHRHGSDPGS

The assay addresses human ether-à-go-go-related gene (hERG) potassium channel (human, UniProt Q12809). Nature of the assay: primary screen, population patch clamp on CHO cells stably expressing hERG; higher = less effect of the substance.
Take `CN1CCN(C(=O)C2CCCN(c3ncnc4c3nc3n4CCCCC3)C2)CC1` (centres unmarked): the “hERG current change (%, negative = inhibition) at 10uM” value was 1.36%. The result for `Cl.O=C(c1ccc(Cl)c(S(=O)(=O)N2CCCCCC2)c1)N1CCN(CCO)CC1` reads -34.4%; that for `COc1ccc(CN2CCCC(C(=O)N3CCCC3)C2)c(OC)c1.O=C(O)C(=O)O` (centres unmarked), -9.41%. In the case of `OC(COCC(F)(F)C(F)(F)C(F)(F)C(F)F)Cn1c2ccc(Cl)cc2c2cc(Cl)ccc21` (centres unmarked), the “hERG current change (%, negative = inhibition) at 10uM” value amounted to -9.49%. As to `O=C(Nc1ccc(CN2CCOCC2)cc1)c1ccc(-c2ccc(Cl)cc2Cl)o1`, the “hERG current change (%, negative = inhibition) at 10uM” value worked out at -7.54%.

Take `COc1ccc(NC(=O)C2CCCN(C)C2)cc1OCC(C)C` (centres unmarked): the “hERG current change (%, negative = inhibition) at 10uM” value was -1.9%. On to `Cc1onc(-c2c(F)cccc2Cl)c1C(=O)N1CCCc2ccccc21`, for which the “hERG current change (%, negative = inhibition) at 10uM” value is recorded as -21.5%.

As to `CN1CCC(NC(=O)Cc2c(F)cccc2Cl)CC1`, the “hERG current change (%, negative = inhibition) at 10uM” value was found to be -1.52%.

For the compound `COc1ccc(C(=O)NC(=S)N2CCN(c3ccc([N+](=O)[O-])cc3)CC2)cc1`, the “hERG current change (%, negative = inhibition) at 10uM” value turned out to be -49.2%. For `O=C(CCN1CCN(CC(=O)Nc2ccccc2F)CC1)Nc1ccccc1F` the value was -65.4%. With `O=C(/C=C/c1ccccc1)N/C(=C/c1ccccc1)C(=O)Nc1ccccc1O`, the “hERG current change (%, negative = inhibition) at 10uM” value is -27.3%. Take `COC(=O)/C(C#N)=C/c1c(Oc2cccc(C)c2C)nc2ccccn2c1=O`: the “hERG current change (%, negative = inhibition) at 10uM” value is -12.6%. For `O=C(Nc1cccc(-c2cccc(F)c2)c1)C1CCN(Cc2ccc(CO)o2)CC1` the value was -70.3%. Take `CCOC(=O)C1CCN(S(=O)(=O)c2ccc3c(c2)N(C(C)=O)CCO3)CC1`: the “hERG current change (%, negative = inhibition) at 10uM” value is on record as -67.2%. Consider `Cc1ccc2c(c1)CC1(CN2C)C(=O)NC(=O)N(CCc2ccccc2)C1=O` (centres unmarked), for which the “hERG current change (%, negative = inhibition) at 10uM” value came to -15.2%. In the case of `COC(=O)c1ccc(C(=O)OC)c(NC(=S)N2CCC(N3CCCCC3)CC2)c1`, the “hERG current change (%, negative = inhibition) at 10uM” value is -15%. With `C/C=C/c1ccc(OCCCCN2CC(C)CC(C)C2)c(OC)c1.O=C(O)C(=O)O` (centres unmarked), the “hERG current change (%, negative = inhibition) at 10uM” value is -81.6%. As to `Cc1cn(C)c(=O)n(C)c1=O`, the “hERG current change (%, negative = inhibition) at 10uM” value is given as 4.46%. For `CC(c1ccccc1)N1CC(C(=O)N2CCN(c3ccccc3)CC2)CC1=O` (centres unmarked) the value was -27.2%; for `COc1ccc(C(CCN2CCCC2)c2c(O)cc(OC)cc2OC)cc1` (centres unmarked), -61.2%.

Take `COc1cccc(CNC(=O)CCC2CCCN(C(=O)c3ccc(OC)c(F)c3)C2)c1` (centres unmarked): the “hERG current change (%, negative = inhibition) at 10uM” value is recorded as -9.79%. As to `CCCCC(CC)C(=O)Nc1ccc(C#N)cc1` (centres unmarked), the “hERG current change (%, negative = inhibition) at 10uM” value is listed as -52.5%. On to `Cc1ccc(C2N(c3nccs3)C(=O)C3CCCN32)cc1` (centres unmarked), for which the “hERG current change (%, negative = inhibition) at 10uM” value is reported as -4.54%.

Turning to `Cc1cc2c(c(=O)o1)C(c1cccs1)C(C#N)=C(N)O2` (centres unmarked), the “hERG current change (%, negative = inhibition) at 10uM” value is listed as 4%. Consider `CC(=O)Nc1ccc(NC(=O)C(C)OC(=O)C2CC(=O)N(CCc3ccccc3)C2)cc1` (centres unmarked), for which the “hERG current change (%, negative = inhibition) at 10uM” value is 14.4%. For `Cc1nn(CC(=O)Nc2ccc(C(=O)N3CCCC3)cc2)c(=O)c2ccccc12` the value was -1.72%.

`Cc1ccc(-n2c3c(cc(C(=O)O)c2=O)C(=O)CC(C)(C)C3)cc1`: the “hERG current change (%, negative = inhibition) at 10uM” value came to 19.2%. The result for `CC(C)C[C@@]12C(=O)N(c3cccc(Cl)c3)C(=O)N1[C@H](c1ccc(Br)cc1)[C@@H]1C(=O)N(C(C)(C)C)C(=O)[C@@H]12` reads 22.7%; that for `Cc1ccccc1N(CC(=O)NCC1CCCO1)C(=O)C1(C)CC(=O)N=C2C=CC=CN21` (centres unmarked), -1.4%; that for `COCCCn1c(-c2cccc(Cl)c2)nc2c1c(=O)[nH]c(=O)n2Cc1ccccc1`, -0.77%. On to `CCN(CC)CCNc1ncnc2c1[nH]c1ccc(OC)cc12`, for which the “hERG current change (%, negative = inhibition) at 10uM” value was -63.4%. For `O=C(C1CCCN(c2ncnc3c2nc2n3CCCCC2)C1)N1CCN(c2ccc(F)cc2)CC1` (centres unmarked) the value was -66.8%. Turning to `Cc1ccc(OCc2nnc(SCC(=O)c3ccccc3)n2-c2ccccc2)cc1`, the “hERG current change (%, negative = inhibition) at 10uM” value is recorded as 1.75%.

Regarding `S=C(NCc1ccccn1)Nc1ccc(Cl)cc1Cl`, the “hERG current change (%, negative = inhibition) at 10uM” value is on record as 6.07%.

For `O=C(Nc1cccc(-c2cccc(Cl)c2)c1)C1CCN(Cc2ccc(CO)o2)CC1`, the “hERG current change (%, negative = inhibition) at 10uM” value is -68%. For the compound `O=C(CCCOC(=O)c1ccc(O)cc1O)c1ccc(F)cc1`, the “hERG current change (%, negative = inhibition) at 10uM” value was -11.6%. Regarding `COc1ccccc1NC(=O)c1ccc(NC(=O)COC(=O)CC(NC(=O)c2ccccc2Cl)c2ccccc2)cc1` (centres unmarked), the “hERG current change (%, negative = inhibition) at 10uM” value is given as 6.73%.

For `CC(C)CNC1=CC(=O)CC(c2ccco2)C1` (centres unmarked), the “hERG current change (%, negative = inhibition) at 10uM” value was 6.11%.

For `CCOC(=O)c1c(C)n(CCN2CCN(C)CC2)c2ccc(OC)cc12.Cl`, the “hERG current change (%, negative = inhibition) at 10uM” value is on record as -20.2%. As for `Cc1ccc(/C=N/NC(=S)NCCc2ccccc2)s1`, the “hERG current change (%, negative = inhibition) at 10uM” value is 27.9%. `COc1ccccc1P(=O)(c1ccccc1)c1ccccc1NC(C)=O` (centres unmarked): the “hERG current change (%, negative = inhibition) at 10uM” value is on record as 14.3%.

With `O=C(NCC1CCCO1)c1ccc([N+](=O)[O-])s1` (centres unmarked), the “hERG current change (%, negative = inhibition) at 10uM” value was 25.4%. For the compound `CCn1c(COc2ccc(=O)n(-c3ccccc3)n2)nnc1SCC(=O)OC`, the “hERG current change (%, negative = inhibition) at 10uM” value is 9.02%. As for `COC(=O)C1=C(C(=O)OC)[C@@H]2N(Cc3ccccc3)c3ccccc3[C@@]23C[C@@H](C(=O)OC)N(C(=O)NC(C)(C)C)C3=N1`, the “hERG current change (%, negative = inhibition) at 10uM” value is on record as -11.7%.
